From PubChem BioAssay (NCI)
Compounds without any hit were thinned out: in the full panel of roughly 83,000, 20% have a hit.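 How to read the values: 0–100, growth inhibition (40 = 60% inhibited); 0, no net growth; -100 to 0, cell death (-40 = 40% of starting cells died; -100 = all dead).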 Unmarked numbers belong to inactive results. Activity calls are given as the source filed them. Rule for the calls: active = growth percent below 10; inactive = the rest.

What was measured:
Assay in all cases: NCI-60 one-dose screen, 48 h (100 = growth as untreated, 0 = no growth, -100 = all killed)
Conditions in all cases: 10 µM unless noted
DU-145 prostate = system: DU-145 prostate
K-562 leukemia = system: K-562 leukemia
MALME-3M melanoma = system: MALME-3M melanoma
MDA-MB-231 breast = system: MDA-MB-231 breast
RXF 393 renal = system: RXF 393 renal
SF-268 CNS = system: SF-268 CNS
SF-295 CNS = system: SF-295 CNS
SF-539 CNS = system: SF-539 CNS
UACC-257 melanoma = system: UACC-257 melanoma
M14 melanoma = system: M14 melanoma
HCT-15 colon = system: HCT-15 colon
HT29 colon = system: HT29 colon
SNB-75 CNS = system: SNB-75 CNS
SNB-19 CNS = system: SNB-19 CNS
U251 CNS = system: U251 CNS
PC-3 prostate = system: PC-3 prostate
SK-MEL-5 melanoma = system: SK-MEL-5 melanoma
UACC-62 melanoma = system: UACC-62 melanoma
LOX IMVI melanoma = system: LOX IMVI melanoma
SK-MEL-28 melanoma = system: SK-MEL-28 melanoma

SMILES | growth (DU-145 prostate) | growth (K-562 leukemia) | growth (MALME-3M melanoma) | growth (MDA-MB-231 breast) | growth (RXF 393 renal) | growth (SF-268 CNS) | growth (SF-295 CNS) | growth (SF-539 CNS) | growth (UACC-257 melanoma) | growth (M14 melanoma) | growth (HCT-15 colon) | growth (HT29 colon) | growth (SNB-75 CNS) | growth (SNB-19 CNS) | growth (U251 CNS) | growth (PC-3 prostate) | growth (SK-MEL-5 melanoma) | growth (UACC-62 melanoma) | growth (LOX IMVI melanoma) | growth (SK-MEL-28 melanoma)
[2H]C([2H])([2H])Oc1ccc(/C=C/C(=O)/C=C(/C=C/c2ccc(OC([2H])([2H])[2H])c(OC([2H])([2H])[2H])c2OC([2H])([2H])[2H])OB(F)F)c(OC([2H])([2H])[2H])c1OC([2H])([2H])[2H] | 68.8% | 29.3% | 57% | 75.1% | 83.8% | 88.8% | 97.2% | 77.7% | 53.5% | 61.2% | 39.6% | 38.5% | 57.1% | 83% | 47.7% | 67.6% | 92.4% | 56.5% | 13.2% | 73.3%
C1=C2CCCC3=Cc4ccccc4OC23Oc2ccccc21 | 28.1% | 15.3% | 56.8% | 43.5% | 9.77% (active) | 31.6% | 11.3% | 7.81% (active) | 40.1% | 19.2% | 20.1% | 5.93% (active) | 23% | 27.4% | 26.5% | 34.7% | 20% | 14.5% | 23% | 54.2%
CCCCCN(CCCCC)CC(O)c1c(Cl)ccc2ccccc12 (stereo not given) | 69.4% | 61.7% | 94.7% | 39.7% | 63.1% | 84.7% | 71.7% | 64.2% | 83.1% | 72.2% | 55.8% | 31.4% | 92% | 92.3% | 80.3% | 75.2% | 72.8% | 59.7% | 71.6% | 97.3%
COc1ccc(NC(=O)c2sc3nc(C)c(C(=O)c4ccccc4)cc3c2N)cc1 | 116% | 94.2% | 102% | 98.6% | 87.8% | 104% | 103% | 102% | 96.9% | 106% | 95.2% | 89.8% | 107% | 90.8% | 100% | 97% | 103% | 79.9% | 108% | 89.9%
O=C(/C=C\c1ccc(O)c(O)c1)c1ccccc1O | 94.4% | 73.4% | 97.4% | 69.3% | 42.8% | 69.5% | 99.7% | 59.3% | 86.1% | 93.5% | 46% | 90.8% | 76.9% | 81.4% | 69% | 76.7% | 77.2% | 72.6% | 75.1% | 94.9%
Cc1c(C(=O)C(SC(=S)N2CCOCC2)SC(=S)N2CCOCC2)nnn1-c1ccc([N+](=O)[O-])cc1 | 109% | 74.7% | 93.7% | 101% | 105% | 104% | 96.5% | 101% | 93.2% | 89.8% | 89.3% | 92.3% | 94.2% | 96.3% | 95.3% | 96.1% | 107% | 88% | 108% | 103%
COc1ccc(Cn2cc3c(c2)-c2oncc2CC3)cc1 | 176% | 20.6% | 83.2% | 70.5% | 75.8% | 136% | 58.6% | 48% | 85.9% | 29.2% | 54.8% | 9.48% (active) | 50.6% | 71.8% | 42.8% | 82.3% | 49.7% | 38.6% | 59% | 69.9%
COc1ccc(/C=N\NC(=O)c2ccc3nc(-c4ccc(Cl)cc4)[nH]c3c2)cc1 | 79.3% | 31.9% | 6.53% (active) | 39.8% | 43.8% | 19.9% | -38.9% (active) | 42.6% | 54.4% | 26.2% | 57.5% | 21.9% | 91.9% | 24.2% | 7.96% (active) | -4.4% (active) | 33.7% | 30.9% | 0.882% (active) | 12.5%
O=C(/C=C/c1cccc([N+](=O)[O-])c1)c1ccc(Nc2nc(Nc3ccc(F)cc3)nc(Nc3ccc(Cl)cc3)n2)cc1 | 106% | 70% | 105% | 92.2% | 3.04% (active) | 93.8% | 84.8% | 106% | 100% | 92.5% | 83.9% | 88% | 106% | 100% | 81.1% | 88.5% | 87.6% | 93.9% | 84.2% | 97.1%
c1ccc(-c2nc(N3CCNCC3)c3oc(-c4ccccc4)nc3n2)cc1 | -55.4% (active) | 2.28% (active) | -93.9% (active) | -87.1% (active) | -81.4% (active) | -48.8% (active) | -73.6% (active) | -95.9% (active) | 101% | -60.3% (active) | -75.6% (active) | -26.2% (active) | -95.9% (active) | -27.9% (active) | -57% (active) | -27.9% (active) | -93.3% (active) | -82% (active) | -81.9% (active) | -95% (active)
CC(=O)OCCOc1cc(Cl)c(Cl)cc1Cl | 105% | 102% | 114% | 94.3% | 102% | 99.4% | 95% | 107% | 102% | 103% | 104% | 103% | 102% | 103% | 99.2% | 98.3% | 99.5% | 98.3% | 101% | 113%
C#Cc1cccc(Nc2nc(Cl)nc3cc(NC(=O)CCl)ccc23)c1 | -93.5% (active) | -36.2% (active) | -83.3% (active) | -73% (active) | -94.2% (active) | -52.2% (active) | -86.9% (active) | -96.5% (active) | -53.9% (active) | -52.2% (active) | -77.7% (active) | -37.8% (active) | -97.5% (active) | -77.1% (active) | -81.8% (active) | -85.6% (active) | -90.9% (active) | -80.5% (active) | -77.3% (active) | -94.4% (active)
CC(C)=CC(=O)C1C(=O)c2ccccc2C1=O | 104% | 74.5% | 83.6% | 107% | 104% | 101% | 98.3% | 104% | 107% | 94% | 95% | 111% | 90% | 94.7% | 95.1% | 100% | 99.2% | 94.3% | 96.8% | 108%
Cn1ccnc1C(=O)/C=C/c1ccc(C(=O)Nc2c(F)c(F)c(F)c(F)c2F)cc1 | 12.3% | 1.03% (active) | 80.9% | 7.97% (active) | -52% (active) | 3.53% (active) | 18.2% | -69.9% (active) | 73.7% | 19.2% | -15.5% (active) | 1.2% (active) | 7.64% (active) | 5.66% (active) | -48.9% (active) | 7.27% (active) | 53.1% | 29.3% | -83.5% (active) | 82.5%
